Test results from PubChem BioAssay (EPA / NIEHS).
Calls of active or inactive are those of the source. Rule for the calls: active = hit-call score of the fitted dose curve at least 0.9, where 1 is the maximum; inactive = score below 0.9.

These molecules were tested on X-box binding protein 1 (XBP1), XBP1 (gene 7494) (assay: LTEA_HepaRG_XBP1: Life Technologies and Expression Analysis (LTEA) Assay for X-box binding protein 1 (XBP1) using HepaRG (AID 2283540)). Conditions: mRNA level, 48 h; actives raise or lower the signal.
How it was run: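 Differentiated human HepaRG cells in serum-free induction medium were exposed in duplicate for 48 h to eight half-log concentrations up to 100 uM in 0.5% DMSO. XBP1 mRNA was quantified by qRT-PCR, normalised to ACTB, GAPDH and POLR2A, with bidirectional fitting against DMSO.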

Compound	outcome	AC50
CCCCCOC(=O)COc1cc(N2C(=O)C3=C(CCCC3)C2=O)c(F)cc1Cl	inactive	–
CCSC(=O)N(CC(C)C)CC(C)C	inactive	–
CCC(C)OC(=O)N1CCCCC1CCO (stereo unspecified)	inactive	–
CCCCCCC(C)OC(=O)COc1nc(F)c(Cl)c(N)c1Cl (stereo unspecified)	inactive	–
CCCN(CCC)c1c([N+](=O)[O-])cc(C(F)(F)F)c(N)c1[N+](=O)[O-]	–	28.9 µM (active)
COC(=O)c1ccccc1C(=O)O	inactive	–
O=C(O)C1(C(=O)Nc2ccc(Cl)cc2Cl)CC1	–	69.2 µM (active)
CCCCOC(=O)C(C)Oc1ccc(Oc2ccc(C(F)(F)F)cn2)cc1 (stereo unspecified)	inactive	–
CCOC(=O)C(C)Oc1ccc(Oc2cnc3cc(Cl)ccc3n2)cc1 (stereo unspecified)	inactive	–
CCCOC(=O)NCCCN(C)C	inactive	–
CC(C)(C)[C@@H](O)[C@@H](Cc1ccc(Cl)cc1)n1cncn1	inactive	–
COc1c(Cl)ccc(Cl)c1C(=O)O	inactive	–
C=CCOC(Cn1ccnc1)c1ccc(Cl)cc1Cl (stereo unspecified)	inactive	–
CCCN(CCC)C(=O)SCC	inactive	–
CCCCOCCOCCOCc1cc2c(cc1CCC)OCO2	inactive	–
S=C([S-])NCCNC(=S)[S-].[Mn+2]	–	3.17 µM (active)
CCCOC(=O)c1ccc(C(=O)OCCC)nc1	inactive	–
CCOC(=O)COc1cc(-n2ncc(C(F)(F)F)c(C)c2=O)c(F)cc1Cl	inactive	–
CCOC(=O)NCCOc1ccc(Oc2ccccc2)cc1	inactive	–
COC(=O)c1ccc(I)cc1S(=O)(=O)NC(=O)Nc1nc(C)nc(OC)n1	inactive	–
CCCCOC(=O)[C@@H](C)Oc1ccc(Oc2ccc(C(F)(F)F)cn2)cc1	inactive	–
